Compounds with a hit are over-represented: about 18% of the library has one in this group of screens.
TGFb inhibitor: qHTS for Inhibitors of TGF-b. Potency, µM (highest dose often 46.1 µM), for inactives: at the highest dose activity, negative = inhibition, actives largely listed as inhibitors. HepG2 CAGA-GFP TGF-b/SMAD3 reporter, GFP fluorescence, 18 h; TGF-beta stimulated, 500 pg/mL final. 410,000 compounds, 1.2% hits; note: potency is the fitted concentration of half-maximal effect; % is set by controls: 0 for no effect and ±100 for the full control effect; nearly all actives have a fitted effect of over 65% in size
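First, reporter cells (HEPG2 CAGA-GFP) rested 2 h at 37 degrees C. Next, compounds were pinned in and TGF-beta added to 500 pg/mL final. After 18 h, GFP was imaged per cell and summed per well.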
TDP1 block: qHTS Assay for Inhibitors of Tyrosyl-DNA Phosphodiesterase (TDP1). recombinant TDP1, AlphaScreen DNA substrate cleavage. AID 485290, 2010. 350,000 compounds, 0.28% hits. Potency, µM (doses to about 130 µM), for the others: at the top dose activity change, negative = inhibition, usual class: inhibitors; note: potency is the fitted concentration of half-maximal effect; % is set by controls: 0 for no effect and ±100 for the full control effect; nearly all actives have a fitted effect of over 40% in size
Target sequence (Q9NUW8 whole entry, looked up): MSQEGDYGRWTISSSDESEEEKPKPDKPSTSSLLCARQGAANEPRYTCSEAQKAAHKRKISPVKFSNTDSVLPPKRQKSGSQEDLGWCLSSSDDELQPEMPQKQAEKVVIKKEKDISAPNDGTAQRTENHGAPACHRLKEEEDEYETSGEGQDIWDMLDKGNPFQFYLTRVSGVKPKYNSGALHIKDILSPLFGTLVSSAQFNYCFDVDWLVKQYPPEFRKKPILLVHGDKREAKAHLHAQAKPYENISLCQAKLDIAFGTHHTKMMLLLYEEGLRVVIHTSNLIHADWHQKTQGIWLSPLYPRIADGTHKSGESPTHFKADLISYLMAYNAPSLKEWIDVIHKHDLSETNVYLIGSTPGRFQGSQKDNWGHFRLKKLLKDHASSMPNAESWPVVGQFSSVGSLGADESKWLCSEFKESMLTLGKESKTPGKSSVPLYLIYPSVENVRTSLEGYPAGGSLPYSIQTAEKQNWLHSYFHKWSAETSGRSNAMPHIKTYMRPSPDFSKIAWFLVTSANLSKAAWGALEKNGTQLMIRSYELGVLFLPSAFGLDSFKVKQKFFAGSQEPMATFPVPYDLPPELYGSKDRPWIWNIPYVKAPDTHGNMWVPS
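Signal: AlphaScreen proximity between streptavidin donor and anti-FITC acceptor beads on intact substrate. Reaction: Tdp1 1 nM, substrate 15 nM final, 5 min RT after 15 min compound preincubation.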
DT40 TDP1 CPT: qHTS for Inhibitors of human tyrosyl-DNA phosphodiesterase 1 (TDP1): qHTS in cells in presence of CPT; chicken DT40 Tdp1-/-;hTDP1 cells + 20 nM CPT, ATP luminescence, 48 h; AID 686979, 2013; Potency, µM (top dose mostly 46.2 µM), for the others: at the top dose activity change, negative = growth inhibition, most hits filed as inhibitors; 420,000 compounds, 12% hits; note: potency is the fitted concentration of half-maximal effect; % is set by controls: 0 for no effect and ±100 for the full control effect; nearly all actives have a fitted effect of over 55% in size
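Chicken DT40 Tdp1-/- cells complemented with human TDP1, 400 cells/well, exposed to compounds plus 20 nM camptothecin for at least 48 h at 37 C; viability read as ATP content by CellTiter-Glo luminescence.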
TDP1 cell noCPT: qHTS for Inhibitors of human tyrosyl-DNA phosphodiesterase 1 (TDP1): qHTS in cells in absence of CPT; DT40 Tdp1-/- hTDP1 cells, no CPT, ATP luminescence, 48 h; Potency, µM (highest dose often 46.2 µM), without a hit: at the highest dose activity change, negative = growth inhibition, actives largely listed as inhibitors; 420,000 compounds, 15% hits; note: potency is the fitted concentration of half-maximal effect; % is set by controls: 0 for no effect and ±100 for the full control effect; nearly all actives have a fitted effect of over 55% in size
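DT40 Tdp1-/-;hTDP1 cells, no CPT (DMSO vehicle only), 400 cells/well; compounds pin-transferred; ≥48 hr, 37 °C; CellTiter-Glo 30 min RT dark, luminescence read.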
HepG2 viability: qHTS for Inhibitors of TGF-b: Cytotox Counterscreen; HepG2 CAGA-GFP viability, ATP luminescence, 18 h; Potency, µM (top dose mostly 46.1 µM), for inactives: at the highest dose activity change, negative = cytotoxicity, hits mostly cytotoxic; 410,000 compounds, 0.76% hits; AID 588856, 2011; note: potency is the fitted concentration of half-maximal effect
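CellTiter-Glo luminescence gave cytotoxicity after 18 hours at 37 degrees C. The cells were HepG2 CAGA-GFP in 1% FBS DMEM, stimulated with 500 pg/mL TGF-beta after compound addition. %Activity was normalised to no-cell wells (complete cell-killing) and DMSO (no toxicity), and curves were fitted and classified.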
IL-1B inflam inh: qHTS for Inhibitors of Inflammasome Signaling: IL-1-beta AlphaLISA Primary Screen; THP-1 LPS/ATP IL-1B secretion, AlphaLISA, 16 h; hits give low values; activity change, % at 57.5 µM; 360,000 compounds, 4.7% hits; AID 743279, 2014; in the data active = activity change below about -50%; inconclusive = mostly about -30% to -49%; note: % is set by controls: 0 for no effect and ±100 for the full control effect
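THP-1 cells pretreated 1 hr with compounds (up to 57.5 uM final), then stimulated with LPS (250 ng/mL final) plus ATP (1.25 mM final); secreted IL-1B measured by AlphaLISA after 16 hr, decreased signal indicating inhibition.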
An asterisk follows results filed as active; ? = inconclusive; nt = no result given; [ ] = remark or other dose. Unless noted, calls come from the whole dose curve; as a rule, active = well fitted curve in the direction sought with a large enough effect; inconclusive = small, poorly fitted or top-dose-only effect, or another doubt; inactive = no such curve, though single readings can be large; an effect the other way counts as inactive or inconclusive.

SMILES | TGFb inhibitor | TDP1 block | DT40 TDP1 CPT | TDP1 cell noCPT | HepG2 viability | IL-1B inflam inh
CN(CCOc1ccccc1)C(=O)c1cc(S(=O)(=O)N2CCCCC2)ccc1Cl | -16% | 1% | ? | ? | 2% | -65*
CCn1ccnc1CN1CCCC(C(=O)c2ccc3cc(OC)ccc3c2)C1 (stereo not drawn) | ? | 6% | 2.9µM* | 4.6µM* | -28% | -96*
O=C(Nc1ccncc1)c1ccccc1F | -2% | -1% | ? | -26% | -41% | ?
COc1cc(OC)c(OC)cc1CCC(C)NC(=O)Cc1ccccc1 (stereo not drawn) | -2% | nt | -18% | 11% | -21% | 15
CCSc1nnc(NC(=O)c2nc(S(=O)(=O)Cc3ccc(F)cc3)ncc2Cl)s1 | ? | 4% | 13µM* | 10µM* | -46% | -103*
CCCCn1c(N)c(N(CCOC)C(=O)C2CC(=O)N(Cc3ccco3)C2)c(=O)[nH]c1=O (stereo not drawn) | 11% | 1% | -10% | 27% | 3% | 25
CCN(CC)C(=O)C1CCN(Cc2cccc(OCc3ccccc3)c2)CC1 | -4% | -5% | -22% | ? | -30% | -16
O=C(N[C@H]1CCC(=O)N(CCSc2ccc(Br)cc2)CC1)OCc1ccccc1 | 7.1µM* | 0% | 15µM* | 16µM* | -37% | -22
CCOc1ccc(CCN2C(=S)N([C@@H](CC(C)C)CN3CCCC3CN3C(=S)NC[C@@H]3CC(C)C)C[C@@H]2CC(C)C)cc1 (stereo partly drawn) | -26% | nt | ? | 18µM* | -40% | 26
Cc1nc2sccn2c(=O)c1S(=O)(=O)Nc1cccc(Cl)c1C | -12% | 0%[12.3 µM] | ? | ? | -20% | 10
Cc1ccc(-n2ncc3c(Nc4cccc(C(F)(F)F)c4)ncnc32)cc1C | ? | 3% | 21µM* | ? | -58% | nt
CNCCCOc1ccc(C)cc1Br | -3% | ? | -6% | -14% | -8% | -25
Cc1ccc(N=C2CCCN2Cc2ccccc2)c(C#N)c1 | 0% | -1% | ? | 21µM* | 6% | -4
CC(=O)OC[C@@H]1O[C@H](C/C=N\OCC[C@H]2C=C[C@H](OC(C)=O)[C@@H](COC(C)=O)O2)C=C[C@@H]1OC(C)=O | nt | 6%[21 µM] | nt | nt | nt | nt
CCN(CC)CCNC(=O)c1ccc(NC(=O)c2cccc(S(=O)(=O)Nc3ccc(C)cc3)c2)cc1 | -19% | 5% | ? | ? | -18% | 17
CCOC(=O)c1c(NC(=O)c2ccc(N3C(=O)[C@@H]4[C@H](C3=O)[C@H]3C=C[C@@H]4C3)cc2)sc2c1CC(C)CC2 (stereo partly drawn) | 2% | 0% | -45% | 1.2µM* | -7% | -81*
Cc1cccc(Cn2c(CNS(=O)(=O)c3ccc(Cl)s3)nc3cccnc32)c1 | ? | 10% | ? | ? | -22% | nt
Fc1cccc(Cc2c(-c3cccc(Br)c3)nc3ccc(Cl)cn23)c1 | ? | nt | ? | ? | -38% | 32
Cc1ccc2nc(/C(C#N)=C\c3cc(C)n(-c4cccc([N+](=O)[O-])c4)c3C)[nH]c2c1 | -19% | 9% | 8.2µM* | 9.2µM* | -5% | ?
O=c1c2ccccc2sc2ccc(C#CC3(O)CCCCC3)cc12 | ? | nt | ? | ? | -72% | ?
CC(C)(C)Nc1nc2cc([N+](=O)[O-])ccc2o1 | -2% | 4% | -17% | -23% | -4% | 4
CCOC(=O)N1CCC(Nc2c(Nc3cccc(CC)c3)c(=O)c2=O)CC1 | ? | 1% | ? | 18µM* | -37% | 36
CC(C)(C)CC(C)(C)N=C1Nc2ccc(Cl)cc2NC12C[C@H]1CCC(=O)N3CC[C@@H](C2)[C@@H]13 (stereo partly drawn) | ? | nt | ? | 13µM* | 10µM* | nt
O=C(COC(=O)c1ccc([N+](=O)[O-])cc1)Nc1cccnc1Cl | 11% | nt | -19% | 1% | -4% | 9
CC(OC(=O)c1ccc([N+](=O)[O-])s1)C(=O)NC1CCCCC1C (stereo not drawn) | ? | 0% | 23µM* | ? | -28% | 11
SMILES | TGFb inhibitor | TDP1 block | DT40 TDP1 CPT | TDP1 cell noCPT | HepG2 viability | IL-1B inflam inh
CCCCN(CCCNC(=O)c1ccc(CS(=O)(=O)c2c(Cl)cccc2Cl)o1)Cc1ccccc1 | 5% | 3% | ? | ? | -28% | -4
Cc1ccc(S(=O)(=O)NC(=O)C2(C)CCN2C(=O)CCc2ccc(Cl)cc2Cl)cc1 (stereo not drawn) | 2% | nt | -14% | -6% | -2% | 16
COc1ccc(NC(=O)c2c(C)noc2-c2snnc2C)cc1 | -10% | 3% | ? | 21µM* | 0% | -5
CC(C)Oc1ccc(C(=O)Nc2ccc(NC(=O)c3ccco3)c(Cl)c2)cc1 | -23% | 0% | ? | ? | 2% | ?
COc1ccccc1-c1nn2c(-c3ccccc3Cl)nnc2s1 | nt | -5% | nt | nt | nt | nt
N#Cc1cccc(Cn2cc(C(F)(F)F)ccc2=O)c1 | 3% | 3% | 9% | -1% | -3% | 25
O=C(Nc1ccn(CCCNCCN2CCOCC2)c(=O)n1)OCc1ccccc1 | 20% | nt | -103% | -93% | 11% | 6
CC(=O)c1ccc(NCC2COc3ccccc3O2)c([N+](=O)[O-])c1 (stereo not drawn) | 17% | 5% | ? | 13µM* | -38% | 24
COc1cc(=O)n2c(c1C(=O)N(C)Cc1nonc1C)CCN(Cc1c(F)cccc1F)CC2 | nt | nt | 1% | -13% | nt | nt
COc1ccccc1CNC(=O)CCS(=O)(=O)c1ccc2c(c1)CC(C)N2C(=O)C1CC1 (stereo not drawn) | 4% | 1% | 21µM* | 23µM* | -2% | -11
CC(=O)N1CCC2(CC1)CCN(c1ccc(-c3ccccc3)cc1)CC2 | nt | nt | 10µM* | 8.2µM* | nt | nt
O=C(NCCc1ccccn1)c1cccc(S(=O)(=O)N2CCc3ccccc32)c1 | -1% | 7% | ? | ? | -2% | 11
O=C(c1coc(=O)c(Br)c1)N1CCOCC1 | 3% | 22µM* | 5.2µM* | 5.2µM* | 1% | -7
COc1ccc(-c2csc(N(CCCN(C)C)C(=O)c3ccc(C(C)(C)C)cc3)n2)cc1 | ? | 8% | ? | ? | -47% | -80*
CN(CC(=O)Nc1ccc(Cl)c(C(F)(F)F)c1)C(=O)c1ccc(S(=O)(=O)N2CCOCC2)cc1 | ? | nt | 4.6µM* | 6.5µM* | -23% | 73

High-throughput results as filed in PubChem.
